Screens deposited in PubChem BioAssay by Broad Institute.
Shown is part of a subset that was picked to be rich in hits.
Tgondii IFNg = inhibitors of Toxoplasma gondii growth with IFN-gamma. 3.8% of 69,000 active. activity change, negative = inhibition, % (test concentration not listed). Toxoplasma gondii growth in IFN-gamma-treated host cells; stronger effect = lower value; in the data active = activity change below about -70%, passing the limit was not always enough;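 note: host cells are HeLa cells infected with Toxoplasma gondii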
Hits are given with their value; . = inactive; ! = not active in a repeat.

SMILES	Tgondii IFNg
CC(C)c1cc(C(=O)O)c2c(=O)[nH]c(=O)n(C)c2n1	.
CCOC(=O)Cn1nc2c3cc(OC)c(OC)cc3ncn2c1=O	.
Cc1noc(C)c1CN1CCOc2c(O)cc(-c3cccc(Cl)c3)cc2C1	-74
CC(C)c1ccc(C(=O)NC2CC(=O)N(CCc3ccccc3)C2)c(=O)[nH]1 (centres undefined)	.
CO[C@H]1[C@H](NC(=O)c2ccccn2)c2ccccc2C12CCN(C(=O)Cc1ccccc1F)CC2	.
C[C@@H]1CN([C@H](C)CO)C(=O)CCCn2nncc2CO[C@@H]1CN(C)Cc1cccc2c1OCCCO2	.
COc1ccc(Cl)cc1NC(=O)Cn1nnc2ccccc21	.
CC(C)(Cc1ccc2ccccc2c1)NC[C@@H](O)COc1cccc(Cl)c1C#N	-72
O=C(Nc1ccc(Cl)cc1)Nc1ccccc1Sc1c(Cl)cncc1Cl	-97
COc1ccccc1C(=O)Nc1ccc2c(c1)C(=O)N(C)C[C@H](OC)[C@@H](C)CN(C(C)=O)[C@@H](C)CO2	.
COc1cccc(C(=O)NCCc2sc(-c3ccc(F)cc3)nc2C)c1OC	.
C[C@@H]1CN([C@@H](C)CO)C(=O)c2cc(NC(=O)NC3CCCCC3)ccc2O[C@@H]1CN(C)S(C)(=O)=O	.
CCCc1nc(NCc2nnnn2-c2ccccc2)c2cnn(C)c2n1	.
Fc1cnc(NC2COC3(CCCN(CC4CCOCC4)C3)C2)nc1 (centres undefined)	.
Nc1nc(Nc2ccccc2)nc2c1ncn2[C@@H]1O[C@H](CO)[C@@H](O)[C@H]1O	.
COc1cccc(-c2nc3c(s2)CN(S(=O)(=O)c2c(C)cc(C)cc2C)CC3)c1	-98
Cc1cc(=O)n(CC(=O)Nc2cccc(-c3nnco3)c2)c2ccccc12	.
CCCc1[nH]ncc1C(=O)N1CCCC(c2[nH]ncc2-c2ccc(F)cc2)C1 (centres undefined)	.
Cc1ccc(Cl)cc1NC(=O)Cn1ncc2c(N3CCCC3)ncnc21	.
O=C(/C=C/c1ccccc1)NC(NC(=S)Nc1ccc(Cl)cc1)C(Cl)(Cl)Cl (centres undefined)	-78
COc1cccc(CNC(=O)Cn2ncc3c(N4CCOCC4)ncnc32)c1	.
CCOc1ccc(-c2nc3c(s2)CN(S(=O)(=O)c2ccc(OCC)cc2)CC3)cc1	.
Cn1cc(CN2CCC(C(=O)NCCc3ccc(Cl)cc3)C2)cn1 (centres undefined)	.
O=C(Nc1ccc(S(=O)(=O)Nc2ccccn2)cc1)c1ccc(Cl)c(Cl)c1	.
C[C@H](CO)N1C[C@H](C)[C@H](CN(C)CC2CC2)OCCCC[C@H](C)Oc2ccc(NC(=O)c3ccccc3)cc2C1=O	-83.4
SMILES	Tgondii IFNg
CCCC(=O)N1CCc2c([nH]c3ccccc23)C12C(=O)Nc1ccc(Br)cc12 (centres undefined)	-81.6
O=C(c1cc2n(n1)CCCNC2)N1CCCC1c1nc2ccccc2s1 (centres undefined)	.
CN(C)S(=O)(=O)c1ccc2c(c1)cc(C(=O)NCCCN1CCCC1)n2Cc1ccccc1	-96
Cc1csc(NC(=O)CN2C(=O)CCc3cc(S(=O)(=O)N4CCC(C)CC4)ccc32)n1	-93.1
Cc1ccc(-c2cnc(NC(=O)c3noc(C)c3Cn3cccn3)n2C)cc1C	.
CC(=O)Nc1c(-c2ccccc2)oc2ccccc2c1=O	.
COc1cccc(CNC(=O)c2nc(Nc3ccc(F)cc3)c3ccccc3n2)c1	.
Cc1cc2cc(NC(=O)c3nc4ccccc4n(C)c3=O)cc(Cl)c2o1	.
CSCCC(NC(=O)C1CC(=O)Nc2ccccc21)c1cc(=O)[nH]c(-c2cccnc2)n1 (centres undefined)	.
O=C(c1ccc(F)cc1)N1C[C@@H]2N[C@H](C1)C2c1ccc(-c2cccnc2)cc1 (some centres undefined)	.
COC(=O)C[C@H]1CC[C@H]2[C@@H](COC[C@@H](O)CN2S(=O)(=O)c2ccccc2OC)O1	.
CC1(C)CC(=O)C(C2(O)C(=O)Nc3ccccc32)CO1 (centres undefined)	.
COc1ccccc1-n1c(-c2ccc(Br)cc2)cc2c1CC(C)(C)CC2=O	-92
CN(C)C1CCN(C(=O)c2ccc3ccc(N4CCN(c5ncccn5)CC4)n3c2)CC1	.
CCOCC1CN(C(=O)c2c(C)noc2C)Cc2ncn(CC3CC3)c21 (centres undefined)	.
CCS(=O)(=O)NC[C@@]12COC[C@H]1CN(c1cc(OC)ncn1)C2	.
CCCc1c(C(=O)Nc2ccc3ccccc3n2)cnn1-c1ccccc1	.
C[C@H](NC(=O)[C@@H]1[C@@H](CO)[C@@H]2Cn3c(cccc3=O)[C@H]1N2C(=O)C1CCC1)c1ccccc1	.
N#Cc1c(N2C[C@@H]3NCCO[C@H]3C2)c(F)cc2c(=O)c(C(=O)O)cn(C3CC3)c12	-86
CCC(=O)N1CCCC(c2cc(C(F)(F)F)c3c(=O)n(C)c(=O)n(C)c3n2)C1 (centres undefined)	-78.6
CCCC(=O)N1CCCC1c1ncc(C(=O)Nc2ccccc2OC)c(C)n1 (centres undefined)	.
COc1ccc2c3c(n(C)c2c1)[C@H](CO)N(CC1CC1)CC31CCN(C(=O)c2cccc(F)c2)CC1	.
CC(C)CNC(=O)[C@H]1C[C@H]2CN(Cc3ccc(Cl)cc3)C[C@H]1O2	.
CC[C@H](C)[C@@H]([C@@H](CC(=O)N1CCC[C@H]1[C@H](OC)[C@@H](C)C(=O)N[C@@H](Cc1ccccc1)c1nccs1)OC)N(C)C(=O)[C@@H](NC(=O)[C@H](C(C)C)N(C)C)C(C)C	-84
COCCOC(=O)C1=C(C)NC(C)=C(C(=O)OC(C)C)C1c1cccc([N+](=O)[O-])c1 (centres undefined)	.
SMILES	Tgondii IFNg
COc1ccc(Cn2cc(C(=O)N3CCC(O)(c4ccccc4C)C3)nn2)cc1 (centres undefined)	.
COCC(=O)Nc1ccc(-c2nc(-c3ccc(C)cc3C)co2)cc1	.
FC(F)(F)C1CN(c2nc(-c3ccccc3)no2)CCO1 (centres undefined)	.
CCC(=O)NCc1ccccc1-c1ccccc1CO	.
CCOC(=O)c1c(C)nc2ccccc2c1C(=O)O	.
Cc1ccc(C)c(NCc2n[nH]c(=S)n2-c2ccccc2)c1	.
CCCNC(=O)c1ccc2ccc(N3CCN(Cc4cccnc4)CC3)n2c1	.
Cc1ccc(NC(=O)Cn2ncc3c(N4CCN(c5ccccn5)CC4)ncnc32)cc1	.
O=S(=O)(c1ccc2ccccc2c1)N1CCN(C2Cc3ccccc3C2)CC1	.
CN(C)Cc1cnc2n1CCN(C(=O)Cc1ccsc1)CC2	.
O=C(NC1CCCC1)N1CC(=O)N2[C@H](CO)[C@H](c3ccc(C4=CCCCC4)cc3)[C@@H]2C1	.
Cc1csc(CN2C[C@H]3CCCO[C@H]3[C@H](N3CCCC3)C2)n1	.
COc1ccc(C(=O)NCC2OCCc3ccccc32)cc1 (centres undefined)	.
Cc1ccc(CNC(=O)Cn2ncc3c(N4CCCCCC4)ncnc32)cc1	.
COc1ccc(-n2c(=O)c(C(=O)Nc3cc(C)ccc3F)c(O)c3cccnc32)cc1	.
COc1ccccc1S(=O)(=O)N(C)C[C@@H]1OCc2cn(nn2)CCCC(=O)N([C@H](C)CO)C[C@@H]1C	.
CN(C)S(=O)(=O)c1ccc2c(c1)cc(C(=O)NCc1ccccc1)n2Cc1ccncc1	.
COCC(=O)N1[C@H](C(=O)N2CCN(C)CC2)[C@@H](CO)[C@@H]2Cn3c(ccc(C4=CCCCC4)c3=O)[C@@H]21	.
COc1ccc(Cl)cc1-n1cnnn1	.
Cc1ccc(S(=O)(=O)N(C)Cc2nc(-c3ccccc3C)oc2C)c(C)c1	.
CCOc1ccc(-c2nc(Cn3nnc(C(=O)Nc4cc(C)ccc4C)c3C)c(C)o2)cc1	.
CCc1nc(C)c(C(=O)N(C)Cc2csc(C(C)C)n2)o1	-92
COc1ccc(OC)c(CNC(=O)Cn2ncc3c(N4CCC(C)CC4)ncnc32)c1	.
CCOc1ccc(C(=O)Nc2ccc(-c3nc(Cn4cc(C)cn4)c(C)o3)cc2)cc1	-91
O=C(c1ccccc1)n1ccc(-c2cccs2)n1	.
